PubChem BioAssay
Calls of active or inactive are those of the source.

Columns and labels:
[1] = molecular target: NADPH oxidase 4 (Homo sapiens) (UniProt Q9NPH5); experiment: NOX4-dependent H2O2 signal modulators, primary screen, NOX inhibitor project, cell-based, HEK293-NOX4, tetracycline-induced, Amplex Red fluorescence (AID 1160); conditions: 45 min, higher = more signal, called active from +8 up or from −8 down
[2] = molecular target: NADPH oxidase 5 (Homo sapiens) (UniProt Q96PH1); experiment: NOX5-dependent H2O2 signal modulators, primary screen, NOX inhibitor project, cell-based, HEK293-NOX5, Amplex Red fluorescence (AID 1161); conditions: HEK293-NOX5, ionomycin, 45 min, higher = more signal
[3] = A549 cell viability effects, profiling panel, calcein-AM fluorescence, 48 h, basal (AID 1162); conditions: higher = more signal; also: test concentration not given here
[4] = adipocyte viability effects, profiling panel, cell-based, 3T3-L1 adipocytes, calcein-AM fluorescence, 48 h, basal (AID 1163); conditions: 3T3-L1 adipocytes viability, higher = more signal; also: test concentration not given here
[5] = HepG2 cell viability effects, profiling panel, calcein-AM fluorescence, 48 h, basal (AID 1164); conditions: higher = more signal; also: test concentration not given here
[6] = MM1S cell viability effects, profiling panel, calcein-AM fluorescence, 48 h, basal (AID 1165); conditions: higher = more signal;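 also: viability of MM1S multiple myeloma cells under basal unstimulated conditions; test concentration not given here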
[7] = basal RPMI8226 viability, no added stimulus, profiling panel, cell-based, calcein-AM fluorescence, 48 h, PK04 Diversity Set (AID 1166); conditions: RPMI8226 myeloma viability, higher = more signal;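 also: cells grown under basal conditions without added stimulus; test concentration not given here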
[8] = basal HepG2 mitochondrial membrane potential changes, profiling panel, cell-based, JC-1 fluorescence, 24 h, 100 nL compound (AID 1167); conditions: higher = more signal; also: test concentration not given here
[9] = basal 3T3-L1 adipocyte mitochondrial potential changes, profiling panel, cell-based, JC-1 fluorescence, 3T3-L1 adipocytes, 24 h, 100 nL compound (AID 1168); conditions: JC-1 mitochondrial fluorescence, higher = more signal, called active from +8 up or from −8 down; also: test concentration not given here
[10] = basal RPMI8226 mitochondrial membrane potential changes, profiling panel, cell-based, JC-1 fluorescence, 24 h, 100 nL compound (AID 1169); conditions: RPMI8226 myeloma, JC-1 mitochondrial potential fluorescence, higher = more signal; also: test concentration not given here
[11] = basal MM1S mitochondrial membrane potential changes, profiling panel, cell-based, JC-1 fluorescence, 24 h, 100 nL compound (AID 1170); conditions: higher = more signal; also: test concentration not given here
[12] = A549 lung cancer cell viability effects, profiling panel, resazurin fluorescence, 24 h, PK04 Diversity Set (AID 1171); conditions: higher = more signal, called active from +8 up or from −8 down; also: test concentration not given here
[13] = HepG2 liver cancer cell viability effects, profiling panel, resazurin fluorescence, 24 h, PK04 Diversity Set (AID 1172); conditions: higher = more signal; also: test concentration not given here
[14] = basal S. cerevisiae growth modulation, no modifier, primary screen, OD600, strain BY4716, 24 h, basal condition (AID 1173); conditions: OD600, 24 h, higher = more signal, called active from +8 up or from −8 down
[15] = MM1S myeloma cell viability, profiling panel, resazurin fluorescence, basal, 24 h, PK04 Diversity Set (AID 1174); conditions: higher = more signal, called active from +8 up or from −8 down;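 also: MM1S multiple myeloma cell line; test concentration not given here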
[16] = molecular target: Dihydroorotate dehydrogenase (quinone), mitochondrial (Plasmodium falciparum (isolate 3D7)) (UniProt Q08210); experiment: PfDHODH enzyme inhibitors, primary screen, biochemical, C-terminal His tag, absorbance 600 nm (AID 1175); conditions: DCIP absorbance 600 nm, higher = more signal, called active from +8 up or from −8 down;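 also: recombinant parasite enzyme with a five histidine tag at its C terminus; test concentration not given here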
[17] = S. cerevisiae RM11-1a growth modifiers, primary screen, strain RM11-1a, OD600, basal, 24 h (AID 1177); conditions: OD600, 24 h, higher = more signal, called active from +8 up or from −8 down;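 also: cultures grown under basal conditions with no added stressor; test concentration not given here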
[18] = E. coli acrAB mutant growth effects, primary screen, E. coli filamentation inducers, strain DRC39, OD650, 24 h (AID 1178); conditions: higher = more signal, called active from +8 up or from −8 down;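 also: growth measured as culture turbidity by optical density at 650 nm; test concentration not given here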
[19] = E. coli acrAB mutant growth effects, primary screen, E. coli filamentation inducers, strain DRC39, OD650, 48 h (AID 1179);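 also: screen aims at cell division blockers that make cells filament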; conditions: E. coli DRC39 delta-acrAB growth, higher = more signal, called active from +8 up or from −8 down
[20] = RPMI8226 myeloma cell viability, profiling panel, resazurin fluorescence, basal, 24 h, PK04 Diversity Set (AID 1180); conditions: higher = more signal;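 also: RPMI8826 multiple myeloma cell line at 5000 cells per well; test concentration not given here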

Sequence of Dihydroorotate dehydrogenase (quinone), mitochondrial (Plasmodium falciparum (isolate 3D7)) (Q08210 whole entry, looked up): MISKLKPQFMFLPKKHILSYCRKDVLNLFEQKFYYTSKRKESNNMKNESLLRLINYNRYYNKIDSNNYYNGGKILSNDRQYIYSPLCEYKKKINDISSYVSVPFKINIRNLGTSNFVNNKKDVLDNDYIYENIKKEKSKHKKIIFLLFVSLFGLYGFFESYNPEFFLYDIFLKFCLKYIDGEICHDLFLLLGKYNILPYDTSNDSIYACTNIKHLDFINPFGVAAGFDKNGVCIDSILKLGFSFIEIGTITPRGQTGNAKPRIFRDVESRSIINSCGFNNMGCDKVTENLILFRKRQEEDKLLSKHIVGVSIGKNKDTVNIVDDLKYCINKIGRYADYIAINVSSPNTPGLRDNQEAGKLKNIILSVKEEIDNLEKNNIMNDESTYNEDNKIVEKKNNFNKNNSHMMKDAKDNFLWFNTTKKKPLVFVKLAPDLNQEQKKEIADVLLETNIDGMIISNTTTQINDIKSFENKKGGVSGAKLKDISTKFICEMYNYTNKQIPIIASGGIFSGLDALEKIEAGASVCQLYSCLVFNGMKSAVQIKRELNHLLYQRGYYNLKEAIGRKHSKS
Sequence of NADPH oxidase 4 (Homo sapiens) (Q9NPH5 whole entry, looked up): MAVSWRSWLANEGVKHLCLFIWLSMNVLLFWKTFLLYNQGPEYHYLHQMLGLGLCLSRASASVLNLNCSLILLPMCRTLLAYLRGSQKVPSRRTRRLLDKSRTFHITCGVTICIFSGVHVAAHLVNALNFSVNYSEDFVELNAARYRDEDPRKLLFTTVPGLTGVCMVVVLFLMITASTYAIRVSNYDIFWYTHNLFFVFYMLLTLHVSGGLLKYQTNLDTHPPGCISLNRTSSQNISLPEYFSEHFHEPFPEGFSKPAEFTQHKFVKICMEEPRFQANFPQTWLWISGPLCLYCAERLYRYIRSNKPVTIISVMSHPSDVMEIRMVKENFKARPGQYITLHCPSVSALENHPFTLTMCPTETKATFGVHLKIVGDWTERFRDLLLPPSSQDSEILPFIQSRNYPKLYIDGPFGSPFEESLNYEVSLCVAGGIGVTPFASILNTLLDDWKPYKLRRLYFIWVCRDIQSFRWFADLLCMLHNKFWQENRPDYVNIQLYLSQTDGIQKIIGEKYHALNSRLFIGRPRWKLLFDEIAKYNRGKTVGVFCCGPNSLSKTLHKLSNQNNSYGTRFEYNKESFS
Sequence of NADPH oxidase 5 (Homo sapiens) (Q96PH1 whole entry, looked up): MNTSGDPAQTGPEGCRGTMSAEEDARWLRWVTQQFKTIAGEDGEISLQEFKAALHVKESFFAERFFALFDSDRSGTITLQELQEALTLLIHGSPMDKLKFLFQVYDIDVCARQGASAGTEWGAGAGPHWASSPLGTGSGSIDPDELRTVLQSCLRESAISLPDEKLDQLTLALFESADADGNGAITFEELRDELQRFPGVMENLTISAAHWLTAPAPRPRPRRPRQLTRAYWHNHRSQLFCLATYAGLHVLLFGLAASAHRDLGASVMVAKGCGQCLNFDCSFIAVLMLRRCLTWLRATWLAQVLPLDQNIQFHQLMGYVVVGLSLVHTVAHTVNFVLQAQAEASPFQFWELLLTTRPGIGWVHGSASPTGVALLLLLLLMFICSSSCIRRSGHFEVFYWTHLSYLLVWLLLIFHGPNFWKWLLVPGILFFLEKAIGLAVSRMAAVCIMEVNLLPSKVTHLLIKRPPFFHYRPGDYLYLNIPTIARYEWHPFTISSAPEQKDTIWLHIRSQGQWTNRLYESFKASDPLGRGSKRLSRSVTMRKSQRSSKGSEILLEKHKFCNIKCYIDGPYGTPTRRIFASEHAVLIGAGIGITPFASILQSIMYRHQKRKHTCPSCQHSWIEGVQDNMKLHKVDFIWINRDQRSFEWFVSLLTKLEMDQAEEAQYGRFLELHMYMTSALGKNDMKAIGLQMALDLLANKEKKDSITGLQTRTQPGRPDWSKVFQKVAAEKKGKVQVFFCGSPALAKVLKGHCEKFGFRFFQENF

Compound | z-score [1] | z-score [2] | z-score [3] | z-score [4] | z-score [5] | z-score [6] | z-score [7] | z-score [8] | z-score [9] | z-score [10] | z-score [11] | z-score [12] | z-score [13] | z-score [14] | z-score [15] | composite z-score [16] | z-score [17] | z-score [18] | z-score [19] | z-score [20]
C=CC[C@@H](OC(=O)Nc1ccc(SC)cc1)c1ccc(OCCO)cc1 | -0.346 (inactive) | -2.26 | 1.13 | 0.344 | -0.0505 | -0.2 | 0.0111 | -2.22 | 0.812 (inactive) | 0.561 | -0.774 | 0.364 (inactive) | 0.537 | -5.16 (inactive) | 0.822 (inactive) | -1.13 (inactive) | -0.0086 (inactive) | 1.28 (inactive) | 0.899 (inactive) | 0.301
CC(C)CNC(=O)[C@@H]1c2ccccc2C(=O)N(Cc2ccc(OC(F)(F)F)cc2)[C@H]1c1ccc(CO)cc1 | 0.925 (inactive) | 1.57 | 2.26 | 0.18 | 0.442 | -0.201 | 0.351 | 2.64 | 1.08 (inactive) | 0.417 | -0.881 | 1.31 (inactive) | 0.867 | -1.78 (inactive) | 1.33 (inactive) | -0.876 (inactive) | -2.73 (inactive) | 1.38 (inactive) | 1.5 (inactive) | 1.13
COc1ccc(CCNC(=O)[C@@]2(Sc3ccc(C)cc3)CC(=O)N(Cc3ccccc3)[C@@H]2c2ccc(CO)cc2I)cc1 | -1.14 (inactive) | 1.78 | 0.648 | 1.14 | -0.46 | -1.78 | -2.05 | 1.17 | 0.0695 (inactive) | -0.861 | -1.3 | 1.28 (inactive) | 0.278 | -1.92 (inactive) | -2.26 (inactive) | 0.341 (inactive) | 0.893 (inactive) | 0.361 (inactive) | -0.0855 (inactive) | -1.5
CC(C)N1CC=CC23O[C@@H]4/C=C\CCCOC(=O)C4[C@H]2C(=O)N(CCCO)[C@@H]3C1=O (stereo not given in full) | -1.85 (inactive) | 2.19 | 1.02 | 0.834 | 0.152 | 0.827 | 0.311 | 0.795 | 0.32 (inactive) | 0.747 | 0.789 | 0.817 (inactive) | 0.129 | 0.11 (inactive) | 0.791 (inactive) | -0.506 (inactive) | 1.05 (inactive) | 1.36 (inactive) | 1.25 (inactive) | 1.78
O=C1N(CCS(=O)(=O)c2ccccc2)Cc2ccccc2[C@@H]2OC(c3ccc(OCCCO)cc3)=N[C@]12Cc1ccccc1 | -0.195 (inactive) | 1.01 | -1.08 | 2.11 | 0.288 | -0.0623 | -0.222 | 0.194 | 0.401 (inactive) | -1.11 | -0.693 | -0.77 (inactive) | 0.309 | 1.72 (inactive) | -0.739 (inactive) | 0.913 (inactive) | 4.1 (inactive) | 2.25 (inactive) | 1.05 (inactive) | -0.384
C=CCN1C(=O)[C@@]2(O[C@@H](CCO)[C@H]([Si](C)(C)c3ccc(OC)cc3)[C@H]2C)c2cc(N3C(=O)c4cccc5cccc3c45)ccc21 | 0.606 (inactive) | 1.25 | -3.04 | -1.3 | -4.72 | -2.92 | -4.4 | -2.34 | 2.26 (inactive) | -1.01 | -2.09 | -4.58 (inactive) | -6.14 | 0.275 (inactive) | -8.59 (active) | 0.901 (inactive) | 5.51 (inactive) | 2.57 (inactive) | 2.05 (inactive) | -6.03
COc1ccc([Si](C)(C)[C@@H]2[C@@H](CCn3cc([C@H](O)c4ccccc4)nn3)O[C@]3(C(=O)N(C)c4c(Br)cc(C)cc43)[C@H]2C)cc1 | 0.593 (inactive) | 0.231 | -1.72 | 1.49 | -4.5 | -2.72 | -4.42 | -1.11 | 2.39 (inactive) | -1.06 | -1.2 | -2.49 (inactive) | -3.66 | -1.39 (inactive) | -8.35 (active) | -0.973 (inactive) | -2.42 (inactive) | 2.5 (inactive) | 2.83 (inactive) | -6.23
C=CCNC(=O)[C@@H]1[C@H]2C(=O)O[C@H](c3ccccc3)[C@H](c3ccccc3)N2[C@H](c2ccc(O)cc2)[C@@]12C(=O)Nc1ccc(C#Cc3ccc(OC)cc3)cc12 | 1.23 (inactive) | 0.0881 | -0.629 | 1.12 | -2.27 | -2.63 | -4.22 | -2.39 | 2.94 (inactive) | -1.16 | -0.975 | -1.58 (inactive) | -0.322 | -0.267 (inactive) | -1.64 (inactive) | -1.35 (inactive) | -0.411 (inactive) | -0.071 (inactive) | 0.773 (inactive) | -3.89
C=C(CCCC)/C(=C/C[C@H](OC(=O)c1ccncc1)c1ccc(CO)o1)c1cnc2ccccc2c1 | 1.15 (inactive) | 0.737 | 0.942 | 0.87 | -0.76 | -2.31 | 0.117 | 0.265 | 1.03 (inactive) | 0.519 | -0.656 | 0.274 (inactive) | 0.921 | -1.7 (inactive) | 0.511 (inactive) | -6.96 (inactive) | -0.716 (inactive) | 1.67 (inactive) | 1.01 (inactive) | 0.874
C=CCOC(=O)[C@H]1[C@@H]2C(=O)O[C@@H](c3ccccc3)[C@@H](c3ccccc3)N2[C@@H](c2ccc(OCCOC(=O)[C@H]3C[C@H]4C(=O)N5CCC[C@H]5C(=O)N4[C@H]3c3cccc(OCCO)c3)cc2)[C@]12C(=O)Nc1ccccc12 | 1.57 (inactive) | 1.43 | 0.552 | 1.19 | -0.588 | -1.73 | 0.791 | -0.558 | 0.569 (inactive) | -0.585 | -0.673 | 0.601 (inactive) | 0.0928 | 0.22 (inactive) | 1.26 (inactive) | 0.493 (inactive) | 1.16 (inactive) | 0.971 (inactive) | 0.184 (inactive) | 1.37
C=CCC(OC(C)=O)[C@@H]1[C@@H](N(Cc2ccc(-c3ccccc3)cc2)C(=O)c2ccc(-c3ccccc3)cc2)c2cc(OCCCO)ccc2N1C(=O)c1ccc(-c2ccccc2)cc1 (stereo not given in full) | 0.967 (inactive) | 1.17 | 0.444 | 0.948 | 0.623 | 0.787 | 0.18 | 2.74 | 0.111 (inactive) | -0.176 | -0.0803 | 1.4 (inactive) | 1.46 | -0.435 (inactive) | 1.4 (inactive) | 0.169 (inactive) | -0.738 (inactive) | 1.34 (inactive) | 0.995 (inactive) | 0.899
COCCCNC(=O)[C@@]1(CCS(=O)(=O)c2ccccc2)N=C(c2ccc(OCCCO)cc2)O[C@H]1c1ccccc1CN=[N+]=[N-] | -0.383 (inactive) | -0.497 | 1 | 2.66 | -0.0301 | 0.872 | -0.532 | 1.02 | 0.164 (inactive) | -0.866 | 0.175 | 0.0658 (inactive) | -0.404 | -0.938 (inactive) | 1.21 (inactive) | -1.02 (inactive) | -1.49 (inactive) | 1.4 (inactive) | 0.502 (inactive) | 0.846
C=C1C=C(Br)C2(OCCCO2)[C@H]2OC12 (stereo not given in full) | 0.0158 (inactive) | 0.705 | -1.53 | -0.191 | 0.817 | 0.174 | -0.0566 | 0.533 | -0.696 (inactive) | 0.305 | -0.443 | -0.54 (inactive) | -0.92 | -0.353 (inactive) | -2.94 (inactive) | -0.99 (inactive) | 0.307 (inactive) | 0.846 (inactive) | 0.781 (inactive) | -0.846
CC(C)NC(=O)[C@@H]1c2ccccc2C(=O)N(Cc2cc(F)cc(C(F)(F)F)c2)[C@H]1c1ccc(CO)cc1 | 1.08 (inactive) | 0.949 | 1.48 | 1.41 | 0.813 | 0.404 | 0.252 | 1.59 | -0.64 (inactive) | -0.834 | 0.621 | 1.84 (inactive) | 0.641 | -0.518 (inactive) | 1.39 (inactive) | -0.243 (inactive) | -0.284 (inactive) | 1.33 (inactive) | 0.326 (inactive) | 1.5
C=CCNC(=O)[C@@H]1[C@H]2C(=O)O[C@H](c3ccccc3)[C@H](c3ccccc3)N2[C@H](c2ccc(O)cc2)[C@@]12C(=O)Nc1ccccc12 | -1.9 (inactive) | -1.37 | 0.106 | 2.33 | 0.869 | 0.306 | -2.6 | -0.581 | 0.889 (inactive) | -0.824 | 1.31 | 0.679 (inactive) | -0.696 | -0.146 (inactive) | 0.634 (inactive) | -0.132 (inactive) | 0.87 (inactive) | 0.874 (inactive) | 0.634 (inactive) | 0.812
CC(=O)NCCCC[C@@H]1NC(=O)[C@@H]2C[C@H](C(=O)O)[C@H](c3cccc(OCCO)c3)N2C1=O | -0.282 (inactive) | -0.948 | 0.0822 | 0.75 | -0.988 | -1.8 | 0.267 | 1.31 | 0.317 (inactive) | 0.501 | 0.483 | 0.537 (inactive) | 0.377 | 0.178 (inactive) | 0.636 (inactive) | -0.252 (inactive) | 1.2 (inactive) | 0.504 (inactive) | 0.167 (inactive) | 0.873
